In PubChem BioAssay (EPA / NIEHS):
Activity calls are given as the source filed them. Rule for the calls: active = hit-call score of the fitted dose curve at least 0.9, where 1 is the maximum; inactive = score below 0.9.

Columns and labels:
Details in all cases: mRNA level, 48 h; actives raise or lower the signal
[1] = read-out: Tumor necrosis factor receptor superfamily member 6 (Homo sapiens) (UniProt P25445); assay: LTEA_HepaRG_FAS: Life Technologies and Expression Analysis (LTEA) Assay for Fas cell surface death receptor (FAS) using HepaRG (AID 2283447)
Outline: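 Differentiated HepaRG cells in serum-free induction medium were exposed 48 h to 8 half-log concentrations up to 100 uM in 0.5% DMSO, in duplicate. FAS mRNA was measured by qRT-PCR normalised to ACTB, GAPDH and POLR2A; bidirectional fit versus DMSO.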

[2] = read-out: Fatty acid synthase (Homo sapiens) (UniProt P49327); assay: LTEA_HepaRG_FASN: Life Technologies and Expression Analysis (LTEA) Assay for Fatty Acid Synthase (FASN) using HepaRG (AID 2283448);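 for AC50: differentiated human HepaRG liver cells in serum-free induction medium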
Outline: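 FASN expression changes, up or down relative to 0.5% DMSO, were measured by qRT-PCR in human HepaRG cells after 48 h treatment with chemicals at eight concentrations (half-log steps from 100 uM).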

[3] = read-out: Cyclin D2 (CCND2), CCND2 (gene 894); assay: LTEA_HepaRG_CCND2: Life Technologies and Expression Analysis (LTEA) Assay for Cyclin D2 (CCND2) using HepaRG (AID 2283449);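 note: CCND2 transcript measured by TaqMan qRT-PCR and normalised to three housekeeping genes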
Outline: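 Chemicals in 0.5% DMSO, eight half-log concentrations from 100 uM top, were applied in duplicate for 48 h to human HepaRG cells in serum-free induction medium. CCND2 mRNA by TaqMan qRT-PCR, normalised to ACTB/GAPDH/POLR2A; bidirectional fit versus DMSO.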

[4] = read-out: Cyclin Dependent Kinase Inhibitor 1A (CDKN1A), CDKN1A (gene 1026); assay: LTEA_HepaRG_CDKN1A: Life Technologies and Expression Analysis (LTEA) Assay for Cyclin Dependent Kinase Inhibitor 1A (CDKN1A) using HepaRG (AID 2283450)
Outline: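 Gain or loss of CDKN1A transcript is scored by bidirectional fitting against 0.5% DMSO vehicle. Human HepaRG cultures receive chemicals for 48 h across an 8-point series peaking at 100 uM; expression comes from qRT-PCR.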

Chain of Fatty acid synthase (Homo sapiens) (P49327 whole entry, looked up): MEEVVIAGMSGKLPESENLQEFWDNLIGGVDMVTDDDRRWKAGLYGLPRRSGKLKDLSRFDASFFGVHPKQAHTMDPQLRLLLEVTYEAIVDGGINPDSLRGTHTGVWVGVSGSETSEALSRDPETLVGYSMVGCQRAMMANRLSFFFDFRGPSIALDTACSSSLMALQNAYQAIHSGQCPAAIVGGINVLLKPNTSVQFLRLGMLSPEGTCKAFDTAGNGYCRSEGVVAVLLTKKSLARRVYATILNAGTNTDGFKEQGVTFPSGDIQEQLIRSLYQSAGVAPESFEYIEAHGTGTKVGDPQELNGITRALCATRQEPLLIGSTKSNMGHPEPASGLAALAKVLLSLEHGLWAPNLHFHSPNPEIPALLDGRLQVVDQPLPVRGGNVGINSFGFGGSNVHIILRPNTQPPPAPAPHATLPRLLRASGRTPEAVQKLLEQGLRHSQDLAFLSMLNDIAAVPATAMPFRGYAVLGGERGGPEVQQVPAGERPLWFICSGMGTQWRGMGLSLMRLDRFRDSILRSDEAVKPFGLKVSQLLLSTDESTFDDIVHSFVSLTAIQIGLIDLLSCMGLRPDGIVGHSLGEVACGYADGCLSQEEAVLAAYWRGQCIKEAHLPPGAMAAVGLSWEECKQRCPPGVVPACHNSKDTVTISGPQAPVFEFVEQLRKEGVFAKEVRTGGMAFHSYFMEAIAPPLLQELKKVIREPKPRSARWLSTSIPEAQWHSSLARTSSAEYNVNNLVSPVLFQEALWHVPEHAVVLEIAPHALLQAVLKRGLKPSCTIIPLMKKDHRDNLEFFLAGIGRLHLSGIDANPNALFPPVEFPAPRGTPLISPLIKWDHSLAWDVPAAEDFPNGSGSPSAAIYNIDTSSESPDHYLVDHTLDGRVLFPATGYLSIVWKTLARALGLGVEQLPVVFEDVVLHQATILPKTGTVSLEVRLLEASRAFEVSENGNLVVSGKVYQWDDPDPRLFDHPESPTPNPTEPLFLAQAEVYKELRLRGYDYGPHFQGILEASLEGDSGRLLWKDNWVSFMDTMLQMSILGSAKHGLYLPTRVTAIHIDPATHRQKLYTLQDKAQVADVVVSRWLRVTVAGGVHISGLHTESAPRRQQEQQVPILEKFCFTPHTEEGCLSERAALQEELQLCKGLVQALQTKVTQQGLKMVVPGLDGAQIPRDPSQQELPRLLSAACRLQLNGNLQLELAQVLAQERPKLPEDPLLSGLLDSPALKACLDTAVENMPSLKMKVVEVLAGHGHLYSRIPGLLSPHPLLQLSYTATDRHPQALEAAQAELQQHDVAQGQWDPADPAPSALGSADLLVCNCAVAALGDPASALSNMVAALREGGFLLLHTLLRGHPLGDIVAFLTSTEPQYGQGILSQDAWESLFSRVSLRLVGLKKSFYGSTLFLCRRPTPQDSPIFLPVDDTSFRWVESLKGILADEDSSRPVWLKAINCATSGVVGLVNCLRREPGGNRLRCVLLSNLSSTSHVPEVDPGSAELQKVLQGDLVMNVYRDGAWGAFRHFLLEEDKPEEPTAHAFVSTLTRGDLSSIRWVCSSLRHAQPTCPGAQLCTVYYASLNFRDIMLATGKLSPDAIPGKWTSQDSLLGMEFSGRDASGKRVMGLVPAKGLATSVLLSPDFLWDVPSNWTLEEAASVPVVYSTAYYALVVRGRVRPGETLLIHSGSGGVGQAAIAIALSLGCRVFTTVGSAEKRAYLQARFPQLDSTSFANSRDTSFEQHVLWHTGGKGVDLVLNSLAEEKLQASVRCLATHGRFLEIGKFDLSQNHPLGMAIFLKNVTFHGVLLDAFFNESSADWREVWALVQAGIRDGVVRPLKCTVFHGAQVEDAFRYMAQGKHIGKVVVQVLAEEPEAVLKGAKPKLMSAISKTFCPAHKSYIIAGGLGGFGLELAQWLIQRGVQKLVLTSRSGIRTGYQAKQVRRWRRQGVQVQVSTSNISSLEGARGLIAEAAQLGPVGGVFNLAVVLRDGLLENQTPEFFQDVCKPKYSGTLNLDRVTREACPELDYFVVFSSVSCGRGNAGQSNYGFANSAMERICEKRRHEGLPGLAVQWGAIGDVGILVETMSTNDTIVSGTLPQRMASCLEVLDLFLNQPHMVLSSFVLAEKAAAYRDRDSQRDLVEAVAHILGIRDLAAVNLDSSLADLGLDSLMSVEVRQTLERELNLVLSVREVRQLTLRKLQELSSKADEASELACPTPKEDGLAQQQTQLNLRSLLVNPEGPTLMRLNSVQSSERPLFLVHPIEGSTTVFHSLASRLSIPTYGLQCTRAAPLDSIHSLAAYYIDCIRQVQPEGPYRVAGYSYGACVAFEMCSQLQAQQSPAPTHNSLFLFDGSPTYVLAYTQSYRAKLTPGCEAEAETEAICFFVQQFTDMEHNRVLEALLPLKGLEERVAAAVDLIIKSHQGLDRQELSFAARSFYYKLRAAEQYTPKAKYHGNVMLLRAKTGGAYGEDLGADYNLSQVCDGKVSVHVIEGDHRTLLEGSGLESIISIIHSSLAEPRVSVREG

Question: With NC(=Nc1ccccc1)Nc1ccccc1 as the compound, how does the outcome [1] read?
Answer: Its outcome is “inactive”.

Question: And the outcome [2]?
Answer: Its outcome is “inactive”.

Question: And the outcome [3]?
Answer: The outcome was “inactive”.

Question: What about the outcome [4] of the same compound?
Answer: Its outcome is “inactive”.

Question: What does the source list for CS(=O)(=O)c1ccc([C@@H](C[C@H]2CCC(=O)C2)C(=O)Nc2cnccn2)cc1Cl?
Answer: AC50 [1]: 24.4 µM (active); outcome [2]: inactive; AC50 [3]: 2.19 µM (active); outcome [4]: inactive

Question: With CCCCCCCC(=O)OC as the compound, how does the outcome [1] read?
Answer: Its outcome is “inactive”.

Question: And the outcome [2]?
Answer: The outcome was “inactive”.

Question: What about the outcome [3] of the same compound?
Answer: The outcome was “inactive”.

Question: And the outcome [4]?
Answer: Its outcome is “inactive”.

Question: With O=[Si]=O as the compound, how does the outcome [2] read?
Answer: Its outcome is “inactive”.

Question: And the outcome [4]?
Answer: Its outcome is “inactive”.

Question: For Cn1cnc2c1c(=O)[nH]c(=O)n2C, which outcome [1] is on record?
Answer: Its outcome is “inactive”.

Question: And the outcome [2]?
Answer: Its outcome is “inactive”.

Question: And the outcome [3]?
Answer: Its outcome is “inactive”.

Question: And the outcome [4]?
Answer: Its outcome is “inactive”.

Question: C/C=C/C=C/C(=O)O was tested. Which outcome [2] did it give?
Answer: The outcome was “inactive”.

Question: What about the outcome [3] of the same compound?
Answer: The outcome was “inactive”.

Question: What about the outcome [4] of the same compound?
Answer: Its outcome is “inactive”.

Question: Which outcome [1] does the source give for O=C(N[C@@H](c1ccccc1)[C@@H]1CCCCN1)c1cccc(C(F)(F)F)c1Cl here?
Answer: Its outcome is “inactive”.

Question: And the AC50 [2]?
Answer: Its AC50 is 85 µM (active).

Question: What about the outcome [3] of the same compound?
Answer: The outcome was “inactive”.

Question: What about the outcome [4] of the same compound?
Answer: Its outcome is “inactive”.

Question: Which outcome [1] does the source give for CCCC(=O)O here?
Answer: Its outcome is “inactive”.

Question: What about the outcome [2] of the same compound?
Answer: Its outcome is “inactive”.

Question: What about the outcome [3] of the same compound?
Answer: The outcome was “inactive”.

Question: What about the outcome [4] of the same compound?
Answer: Its outcome is “inactive”.

Question: How did the outcome [1] turn out when O=C(NS(=O)(=O)/C=C/c1cccs1)c1ccc(F)cc1Br was run?
Answer: The outcome was “inactive”.

Question: What about the outcome [2] of the same compound?
Answer: Its outcome is “inactive”.

Question: And the outcome [4]?
Answer: The outcome was “inactive”.

Question: How did the outcome [1] turn out when CCCCCCC(C=O)=Cc1ccccc1 was run?
Answer: Its outcome is “inactive”.

Question: What about the outcome [2] of the same compound?
Answer: The outcome was “inactive”.

Question: And the outcome [4]?
Answer: The outcome was “inactive”.

Question: With O=Cc1ccccc1C=O as the compound, how does the outcome [1] read?
Answer: The outcome was “inactive”.

Question: And the outcome [2]?
Answer: Its outcome is “inactive”.

Question: What about the outcome [3] of the same compound?
Answer: Its outcome is “inactive”.

Question: What about the outcome [4] of the same compound?
Answer: Its outcome is “inactive”.

Question: What does the source list for CN(C)CCCN(C)CCCN(C)C?
Answer: outcome [1]: inactive; outcome [2]: inactive; outcome [4]: inactive

Question: With Cc1ccc(-c2cc(C(F)(F)F)nn2-c2ccc(S(N)(=O)=O)cc2)cc1 as the compound, how does the AC50 [1] read?
Answer: The AC50 was 84.5 µM (active).

Question: What about the AC50 [2] of the same compound?
Answer: Its AC50 is 76.7 µM (active).

Question: And the outcome [3]?
Answer: Its outcome is “inactive”.

Question: What about the outcome [4] of the same compound?
Answer: Its outcome is “inactive”.

Question: COC(=O)CCC(=O)OC was tested. Which outcome [1] did it give?
Answer: The outcome was “inactive”.

Question: What about the outcome [2] of the same compound?
Answer: The outcome was “inactive”.

Question: And the outcome [4]?
Answer: Its outcome is “inactive”.

Question: COC(=O)CCCC(=O)OC was tested. Which outcome [1] did it give?
Answer: The outcome was “inactive”.

Question: What about the outcome [2] of the same compound?
Answer: The outcome was “inactive”.

Question: And the outcome [3]?
Answer: Its outcome is “inactive”.

Question: What about the outcome [4] of the same compound?
Answer: The outcome was “inactive”.

Question: With CC(N)=O as the compound, how does the outcome [1] read?
Answer: Its outcome is “inactive”.

Question: What about the outcome [2] of the same compound?
Answer: The outcome was “inactive”.

Question: And the outcome [4]?
Answer: The outcome was “inactive”.

Question: Which results are given for CCCCOC(=O)CCCCC(=O)OCCCC?
Answer: outcome [1]: inactive; outcome [2]: inactive; outcome [3]: inactive; outcome [4]: inactive
